Source: PubChem
RAD52 anneal inh – blocks human RAD52 DNA annealing. P43351. recombinant RAD52 DNA annealing, FRET fluorescence. inhibition, % at 18.7 µM. actives 0.46% (n = 360,000). AID 651710;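 active = every replicate showing at least 50% inhibition; inconclusive = mean inhibition at least 50% but not in every replicate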
Glyco luc inh – blocks N-linked glycosylation in D54 reporter cells. actives 0.23% (n = 360,000). D54 ERlucT glycosylation luciferase reporter, 24 h; percent of 100 nM tunicamycin response. reporter increase, % at 12.5 µM. AID 588692;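 active = mean luciferase reporter signal, scaled so untreated is 0 and the glycosylation-blocking control 100, at or above a set limit in every replicate; inconclusive = mean reaches the limit but not every replicate does; inactive = mean below the limit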;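 note: luciferase carries N-glycosylation sites so blocking glycosylation raises the light; 0% = median of neutral control wells and 100% = median of 100 nM tunicamycin wells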
NSD2 HMT inh – inhibitors of human histone methyltransferase NSD2; NSD2 peptide methylation, AlphaScreen, 120 min; inhibition, % at 12.5 µM; actives 0.54% (n = 310,000); AID 743445; in the data active = inhibition above about 50%
RAD54 branch – inhibitors of human RAD54 branch migration. Q92698. RAD54 Holliday junction branch migration, FAM/BHQ fluorescence. inhibition, % at 10.4 µM. actives 0.14% (n = 360,000);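 active = mean normalized replicate activity at least 40 and at least half of replicates scoring 40 or more; inconclusive = only one of the two criteria met; inactive = mean below 40 and under half of replicates reaching 40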;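 note: 0% = median of neutral control wells and 100% = median of positive control wells; inhibitors cause a drop in the FAM fluorescence signal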
CASP6 VEID inh – caspase-6 (human) enzyme inhibition; P55212; purified caspase-6, Z-VEID-R110 cleavage fluorescence; inhibition, % at 12.5 µM; actives 0.53% (n = 350,000);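 active = mean inhibition across replicates at least about 35%, with every replicate also reaching that limit, limit read from the data; inconclusive = only one of the two criteria met; inactive = neither criterion met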;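 note: 0% = median of neutral control wells and 100% = no fluorescence left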
Target sequence (P55212 24-179 limits assumed): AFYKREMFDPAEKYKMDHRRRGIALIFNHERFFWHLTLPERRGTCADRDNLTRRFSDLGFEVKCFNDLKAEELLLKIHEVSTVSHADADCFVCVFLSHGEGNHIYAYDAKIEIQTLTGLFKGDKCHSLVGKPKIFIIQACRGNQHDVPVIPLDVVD
Target sequence (P55212 194-293 limits assumed): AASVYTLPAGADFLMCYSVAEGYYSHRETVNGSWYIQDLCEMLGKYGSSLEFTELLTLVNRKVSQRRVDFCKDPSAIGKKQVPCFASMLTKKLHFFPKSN
DNA binding – binds DNA, flagging false Rad54 inhibitor hits | shares compounds with RAD54 branch | Acridine orange-DNA displacement, fluorescence polarization, 20 min | AC50, µM (doses to about 35 µM), without a hit: at the top dose activity change, negative = DNA binding | actives 8% (n = 460) | AID 651673;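 active = signal drop giving an AC50 within twice the top valid tested concentration of each sample, actives reach about 35 µM in these data; inactive = activity opposite to expected, plus the rest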;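 note: polarization loss reports compound binding to salmon sperm DNA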
DNA binder FP – binds DNA, flagging false RAD52 inhibitor hits; shares compounds with RAD52 anneal inh; actives 8% (n = 1,000); Salmon sperm DNA/acridine orange FP displacement, DNA binding; AC50, µM;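 active = fitted half-maximal concentration for signal loss at or below twice the highest dose tested, in every separate run, actives reach about 64 µM in these data; inconclusive = runs disagree, or flat partial signal loss, or poor fit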
* = called active by the depositor; i = inactive; ? = inconclusive; · = not tested or not shown. The list is not random: actives were taken first. Their share in the collection is about 1.2%.

SMILES | RAD52 anneal inh | Glyco luc inh | NSD2 HMT inh | RAD54 branch | CASP6 VEID inh | DNA binding | others
COc1ccc(OCCSc2nnc(CCNC(=O)c3ccc(OC)cc3)n2C)cc1 | · | 0 | -1 | 0 | · | ·
O=C(C1CCC1)N1CC2(C1)[C@@H](c1ccccc1)[C@H](CO)N2C(=O)c1ccccn1 | -16 | · | · | · | 1 | ·
COc1ccc(-c2csc(Nc3ncccc3C)n2)cc1OC | · | 1 | 0 | -11 | · | ·
Cc1ccc2oc(=O)c3cc(C(=O)NCCCN4CCN(C)CC4)sc3c2c1 | 6 | 6 | 8 | 62* | -43 | -24%
CNC(C)C(=O)NC(C(=O)NC(C(=O)Nc1cccc2ccccc12)C(C)C)C(C)C (stereo not given) | -19 | 10 | · | -1 | 0 | ·
Fc1cccc(CN2C[C@@H]3N[C@H](C2)C3c2ccc(-c3cncnc3)cc2)c1 (stereo not given in full) | 22 | · | · | · | -1 | ·
COC(=O)c1c(NC(=O)c2ccc([N+](=O)[O-])o2)sc2c1CCN(C(C)C)C2 | -12 | 5 | -2 | 68* | -1 | 9%
O=C(CN1CCCC1)Nc1ccc(-c2nc3cc(NC(=O)CN4CCCC4)ccc3o2)cc1 | · | -9 | 0 | ? | · | -22%
CCN(CC)CCn1c2ccccc2c2nc3ccc([N+](=O)[O-])cc3cc21 | -28 | 70* | 3 | ? | -3 | -12%
CN(C)CCSc1nc(N)c2c3c(sc2n1)CN(C)CC3 | · | -4 | 27 | 75* | · | -13%
CCC(=O)N1[C@@H]2c3ccc(-c4ccccc4)c(=O)n3C[C@@H]2[C@@H](CO)[C@@H]1C(=O)N(C)C | · | · | · | -7 | · | ·
Cc1cc(-c2cc(NC=O)c3ncc(-c4cccc(C(=O)NCCN(C)C)c4)n3c2)cc(C)c1O | 92* | -2 | 3 | 62* | -1 | -4% | DNA binder FP=i
COc1ccc(CNC(=O)c2cc3c(=O)n4cccc(C)c4nc3n(CC3CCCO3)c2=N)cc1 (stereo not given) | -67 | 1 | 35 | -25 | 2 | ·
Cc1cccc2cc3c(N)c(C#N)sc3nc12 | · | 11 | -5 | 71* | · | 2%
CCN1CCN(CCCNC(=O)c2cc3c(=O)oc4ccc(C)cc4c3s2)CC1 | 21 | 1 | 11 | 53* | -59 | -23%
COc1ccc(CCNC(=O)c2cc3c(=O)n4cccc(C)c4nc3n(CCCN3CCOCC3)c2=N)cc1 | -12 | 0 | 4 | 59* | -6 | -12%
CCCNC(=O)C[C@@H]1CC[C@H]2[C@@H](COC[C@@H](O)CN2C(=O)C2CCOCC2)O1 | -98 | · | · | 1 | -1 | ·
C[C@@H]1CN([C@H](C)CO)C(=O)c2ccccc2-c2ccccc2CO[C@H]1CN(C)C(=O)CCN(C)C | -8 | · | · | 14 | -1 | ·
O=C(C=Cc1cccc(O)c1)c1ccccc1O | 4 | 23 | -1 | 2 | 7 | ·
C[C@@H]1CN([C@H](C)CO)C(=O)c2cc(C#Cc3cccc(F)c3)cnc2O[C@@H]1CN(C)Cc1ccccn1 | -1 | · | · | -1 | 2 | ·
Cc1ccc2oc(=O)c3cc(C(=O)NCCCN4C(C)CCCC4C)sc3c2c1 (stereo not given) | -42 | 2 | 0 | 54* | -9 | -18%
Cc1ccc2nc(C)c3c(c2c1)N(c1ccc(F)cc1)CC3 | 41 | 5 | -2 | ? | 3 | -14%
C[C@H]1CN([C@@H](C)CO)C(=O)Cc2cc(NS(=O)(=O)c3ccc(Cl)cc3)ccc2O[C@H]1CN(C)Cc1ccc(C(=O)Nc2ccccc2N)cc1 | -3 | · | · | · | 1 | ·
CC(=O)Nc1sc2c(c1-c1nc3ccccc3s1)CN(C(C)C)CC2 | i | -15 | · | 67* | -5 | 17µM*
C[C@H](CO)N1C[C@H](C)[C@H](CN(C)S(=O)(=O)c2ccc(F)cc2)OCCCC[C@H](C)Oc2ccc(NS(=O)(=O)c3ccccc3)cc2C1=O | 20 | · | · | -5 | 2 | ·
c1ccc(N2CCOCCOCCOCCOCCOCC2)cc1 | -17 | 1 | 1 | · | 0 | ·
COc1cccc(S(=O)(=O)N2CC[C@@H]3[C@H](CO)N(C)c4ccc(C#Cc5cccnc5)cc4[C@@H]32)c1 | -18 | · | · | 8 | 0 | ·
C[C@H]1CCCCO[C@H](CN(C)C(=O)Nc2ccccc2)[C@@H](C)CN([C@@H](C)CO)C(=O)c2cc(NC(=O)c3ccccc3)ccc2O1 | -102 | · | · | -12 | 0 | ·
COc1cc2nc(NCCCN3CCN(C)CC3)n3nc(-c4ccccc4)nc3c2cc1OC | · | 5 | -4 | 102* | · | 4%
